In the library only some 1.8% were active in any assay of this set; here they are far more common.
MBD2 inh = inhibitors of MBD2 binding to methylated DNA, primary screen, biochemical, TR-FRET, DNA-binding domain, human. inhibition, % at 4.4 µM. 370,000 compounds, 0.31% hits. Methyl-CpG-binding domain protein 2 (Homo sapiens), Q9UBB5. MBD2 binding to methylated oligonucleotide; in the data active means inhibition above about 13%
Neddyl block = inhibitors of cullin neddylation, primary screen, biochemical, TR-FRET, uHTS, NAE and Ubc12. calls only at 25 µM. AID 651699, 2012. NEDD8-conjugating enzyme Ubc12 (Homo sapiens) + NEDD8-activating enzyme E1 regulatory …. 360,000 compounds, 0.58% hits; in the data active means inhibition above about 36%
Target sequence (P61081 whole entry, looked up): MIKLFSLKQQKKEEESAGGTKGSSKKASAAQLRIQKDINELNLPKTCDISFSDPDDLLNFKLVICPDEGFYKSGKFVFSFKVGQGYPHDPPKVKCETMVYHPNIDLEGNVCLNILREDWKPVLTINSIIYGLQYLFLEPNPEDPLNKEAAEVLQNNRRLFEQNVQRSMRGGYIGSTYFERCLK
Target sequence (Q13564 whole entry, looked up): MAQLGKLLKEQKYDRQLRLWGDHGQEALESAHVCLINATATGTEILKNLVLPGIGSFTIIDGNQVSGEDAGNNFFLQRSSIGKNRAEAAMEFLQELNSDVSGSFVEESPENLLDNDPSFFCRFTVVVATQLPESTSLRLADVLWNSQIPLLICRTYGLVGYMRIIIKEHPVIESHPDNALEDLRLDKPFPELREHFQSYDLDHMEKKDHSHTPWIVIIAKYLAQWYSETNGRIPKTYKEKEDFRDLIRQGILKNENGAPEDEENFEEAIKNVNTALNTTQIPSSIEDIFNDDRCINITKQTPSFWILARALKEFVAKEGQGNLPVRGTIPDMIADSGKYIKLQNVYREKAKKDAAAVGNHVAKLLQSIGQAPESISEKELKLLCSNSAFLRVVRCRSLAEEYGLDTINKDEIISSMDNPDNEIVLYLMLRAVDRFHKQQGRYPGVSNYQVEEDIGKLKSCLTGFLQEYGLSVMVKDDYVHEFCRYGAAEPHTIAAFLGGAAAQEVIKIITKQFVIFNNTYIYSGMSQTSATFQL
UHRF1 MBD2 ctr = UHRF1 methylated DNA binding inhibitors, primary screen, counter-screen for MBD2 inhibitor project, biochemical, TR-FRET, human UHRF1, single concentration; inhibition, % at 4.4 µM; 370,000 compounds, 0.75% hits; UHRF1 binding to methylated oligo; E3 ubiquitin-protein ligase UHRF1 (Homo sapiens), Q96T88; in the data active means inhibition above about 21%;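 further: UHRF1 SRA domain binding a hemimethylated CpG hairpin DNA probe; 0% = median of test compound wells and 100% = reference inhibitor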
UBC13 polyUb = UBC13 polyubiquitin chain formation inhibitors, primary screen, biochemical, TR-FRET, uHTS. inhibition, % at 20 µM. Ubiquitin-conjugating enzyme E2 N (Homo sapiens), P61088. 330,000 compounds, 0.47% hits; in the data active means inhibition above about 45%, passing the limit was not always enough; inconclusive means no clear call, values can overlap the other calls
Neddyl conf = blockade of NEDD8 conjugation to cullin – biochemical, TR-FRET, single concentration, confirmation; TR-FRET cullin neddylation biochemical assay; shares compounds with Neddyl block; 1,800 compounds, 13% hits; calls only at 25 µM; AID 652217, 2013; in the data active means inhibition above about 40%;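 further: neddylation substrate is the cullin 1 ring ligase complex with SKP2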
Active calls of the source: *.

For CCN(CC)c1ccc(S(=O)(=O)N2CCOCC2)cc1NC(=O)COC(=O)/C=C/c1ccc(O)c(OC)c1 the results were MBD2 inh -1, Neddyl block active, UHRF1 MBD2 ctr -2 and Neddyl conf inactive.
Cc1ccc(CN2CCN(CC(=O)NC(C)c3ccc4c(c3)OCCO4)C2=O)cc1 (centres undefined) was read as MBD2 inh 4, Neddyl block inactive, UHRF1 MBD2 ctr 10 and UBC13 polyUb 9.
For CCCC(C(=O)NC1CCCC1)N(CC1CCCO1)C(=O)c1snc(C(N)=O)c1N (centres undefined) the results were MBD2 inh -3, Neddyl block active, UHRF1 MBD2 ctr 6, UBC13 polyUb 22 and Neddyl conf inactive.
CC(C)CC[n+]1ccn(-c2nc3ccccc3nc2[N-]S(=O)(=O)c2ccccc2)c1 was read as MBD2 inh -3, Neddyl block active, UHRF1 MBD2 ctr -8, UBC13 polyUb 4 and Neddyl conf inactive.
`Cc1cc(N2CCN(C)CC2)nc2ccc(NC(=O)CCC(=O)NCc3ccco3)cc12` gave MBD2 inh 2, Neddyl block active, UHRF1 MBD2 ctr 7, UBC13 polyUb -5 and Neddyl conf inactive.
Screening FC(F)(F)C1=CC(c2ccc(Cl)cc2)=NCCN1 returned MBD2 inh -5, Neddyl block inactive, UHRF1 MBD2 ctr -1 and UBC13 polyUb -2.
OCCNc1ncnc2c1sc1nc(N3CCOCC3)c3c(c12)CCC3 was read as MBD2 inh 2, UHRF1 MBD2 ctr 1 and UBC13 polyUb 12.
Screening COc1ccc([N+](=O)[O-])cc1NC(=O)CSCc1ccc(Br)cc1 returned MBD2 inh -1, Neddyl block inactive, UHRF1 MBD2 ctr 1 and UBC13 polyUb -4.
For O=C(O)CCC(=O)N1N=C(c2cccs2)CC1c1cn(-c2ccccc2)nc1-c1ccccc1 (centres undefined) the results were MBD2 inh 1, Neddyl block active, UHRF1 MBD2 ctr -2 and UBC13 polyUb -12.
Screening O=C1CSC(c2cn(-c3ccccc3)nc2-c2ccccc2)N1Cc1ccco1 (centres undefined) returned MBD2 inh 4, Neddyl block inactive, UHRF1 MBD2 ctr -2 and UBC13 polyUb -7.
`NCCC(=O)NC[C@H]1O[C@@H](n2cnc3c(N)ncnc32)[C@H](O)[C@@H]1O` gave MBD2 inh 0, Neddyl block inactive and UHRF1 MBD2 ctr 0.
`CN(C)C(=O)c1cccc(-c2cnc3c(NC=O)cc(-c4ccc(N(C)C)cc4)cn23)c1` gave MBD2 inh -14, Neddyl block inactive and UHRF1 MBD2 ctr -10.
Screening CC1=CC(C)(C)N(C(=O)CN2C(=O)c3ccccc3C2=O)c2ccc(C)cc21 returned MBD2 inh -8, Neddyl block inactive, UHRF1 MBD2 ctr 2 and UBC13 polyUb 3.
Cc1c(C(=O)Nc2ccc(F)c(F)c2)oc2ccc(S(=O)(=O)N3CCCCC3)cc12 was read as MBD2 inh 4, Neddyl block inactive, UHRF1 MBD2 ctr 23* and UBC13 polyUb 2.
CCCN(CCC)CCNS(=O)(=O)c1ccc2c(c1)CCN2C(=O)C1CCC1 was read as MBD2 inh -1, Neddyl block inactive, UHRF1 MBD2 ctr 2 and UBC13 polyUb -3.
`Cc1ccc(-c2[nH]c3ccccc3c2SCCN)cc1` gave MBD2 inh 1, Neddyl block active, UHRF1 MBD2 ctr -10, UBC13 polyUb -6 and Neddyl conf inactive.
Screening COc1ccc2cc3cc(C(=O)N4CCCC(C)C4)oc3nc2c1 (centres undefined) returned MBD2 inh -4, Neddyl block active, UHRF1 MBD2 ctr -2, UBC13 polyUb 4 and Neddyl conf inactive.
Screening c1cnc(N2CCN(c3cnccn3)CC2)nc1 returned MBD2 inh -2, Neddyl block inactive, UHRF1 MBD2 ctr -4 and UBC13 polyUb 9.
`COCCNc1nc2nonc2nc1N1C[C@H]2CC[C@H]1C2` gave MBD2 inh 1, Neddyl block inactive, UHRF1 MBD2 ctr 3 and UBC13 polyUb -2.
Screening O=C(Cn1nc(-c2ccco2)ccc1=O)Nc1cc(C(F)(F)F)ccc1Cl returned MBD2 inh 0, UHRF1 MBD2 ctr 0 and UBC13 polyUb 7.
Screening CN1c2ccsc2/C(=N/Nc2ccccc2)CS1(=O)=O returned MBD2 inh 7, Neddyl block inactive, UHRF1 MBD2 ctr 24* and UBC13 polyUb -2.
COc1cccc(/C=N/NC(=S)NC2CC3CC2C2C=CCC32)c1O (centres undefined) was read as MBD2 inh 3, Neddyl block inactive, UHRF1 MBD2 ctr -3 and UBC13 polyUb 10.
For CC(C)(C)C(=O)Cn1ncc(N2CCOCC2)c(Br)c1=O the results were MBD2 inh 10, Neddyl block inactive, UHRF1 MBD2 ctr 3 and UBC13 polyUb -3.
CCN(CC)CCCN(Cc1cc2cc3c(cc2[nH]c1=O)OCO3)C(=S)NCc1ccco1 was read as MBD2 inh -1, Neddyl block active, UHRF1 MBD2 ctr -2, UBC13 polyUb 4 and Neddyl conf inactive.
`CCCCCc1cc(=O)oc2c(C(CCN3CCN(c4ccccc4)CC3)c3ccc4c(c3)OCO4)c(OC)cc(OC)c12` (centres undefined) gave MBD2 inh -1, Neddyl block inactive, UHRF1 MBD2 ctr 1 and UBC13 polyUb 16.
Screening c1cnc2cc(-c3ccsc3)ncc2c1 returned MBD2 inh 6, Neddyl block active, UHRF1 MBD2 ctr 11, UBC13 polyUb -4 and Neddyl conf active.
`CS(=O)(=O)Nc1ccc(C2=NN(C(=O)c3ccco3)C(c3ccccc3)C2)cc1` (centres undefined) gave MBD2 inh -5, Neddyl block active, UHRF1 MBD2 ctr -2, UBC13 polyUb 19 and Neddyl conf inactive.
Screening COc1ccc2[nH]c(C(=O)O)c(NS(=O)(=O)c3ccc(F)cc3)c2c1 returned MBD2 inh 0, Neddyl block inactive, UHRF1 MBD2 ctr -3 and UBC13 polyUb -4.
CCN(CC)CCn1c(=S)[nH]c2cc(Cl)ccc2c1=O was read as MBD2 inh 3, Neddyl block inactive, UHRF1 MBD2 ctr 2 and UBC13 polyUb -18.
COc1ccc(N2CC(C(=O)N/N=C/c3ccc(C)cc3)CC2=O)cc1 (centres undefined) was read as MBD2 inh 9, Neddyl block inactive, UHRF1 MBD2 ctr 24* and UBC13 polyUb 6.
Cn1c2ccccc2c2c(C(=O)N3CCN(C(=O)c4ccco4)CC3)cn(C3CCCCC3)c(=O)c21 was read as MBD2 inh -1, Neddyl block active, UHRF1 MBD2 ctr 1, UBC13 polyUb 1 and Neddyl conf inactive.
`COC(=O)c1cc2c(ccn2-c2ccc(F)cc2)n1CC(=O)OC(C)C` gave MBD2 inh -11, Neddyl block active, UHRF1 MBD2 ctr -2, UBC13 polyUb 6 and Neddyl conf inactive.
C(=N\NCc1ccccc1)/c1ccc2ncccc2c1 was read as MBD2 inh 4, Neddyl block inactive, UHRF1 MBD2 ctr 0 and UBC13 polyUb inconclusive.
